Test results: the supplement of paper PMC10849652
About 7,900 targets were measured; listed, in parts, are those with a hit and a random draw of the rest. About 0.6% of all pairs of compound and target were hits.

Columns and labels:
Assay in all cases: log2 fold change, soluble protein after heating vs DMSO (PISA); higher = thermal stabilisation; K562 cells, 10 uM, 30 min; active = over 0.2 and 3.5 SD of the protein, either way, in both replicates (recomputed)
[1] = compound: CC1=C(C=C(C=C1)NC(=O)C2=CC(=CC=C2)N(C)C)NC(=O)C3=CC=C(C=C3)O
Method in brief: (§1)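 K562 cells at 2×10^6 cells/mL were given 10 μM compound for 30 min. Aliquots then went through 3 min of heating across 48°C-58°C, were pooled, and were extracted in PBS with 0.5% NP-40 at 4°C, and the supernatant after 21,000xg for 90 min was quantified by TMTpro 16plex LC-MS/MS with channel sums equalised. Thermal stability relative to control samples, from duplicates, is given as log2 fold change.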

[2] = compound: CC1=CC=C(C=C1)SC2=C3C=C(SC3=CN=C2)C(=O)N
Method in brief: as §1

[3] = compound: CC1=NC(=CC=C1)C2=C(N=C(N2)C(C)(C)C)C3=CC4=NC=CN=C4C=C3
Method in brief: as §1

[4] = compound: CCCCN(Cc1ccc(C(=O)NO)cc1)C(=O)Nc1ccccc1 [Nexturastat A]
Method in brief: as §1

[5] = compound: CCCS(=O)(=O)Nc1ccc(F)c(C(=O)c2c[nH]c3ncc(-c4ccc(Cl)cc4)cc23)c1F [vemurafenib]
Method in brief: as §1

[6] = compound: CCCS(=O)(=O)Nc1ccc(F)c(C(=O)c2c[nH]c3ncc(Cl)cc23)c1F
Method in brief: as §1

[7] = compound: CCCc1cc(C)[nH]c(=O)c1CNC(=O)c1cc(-c2ccnc(N3CCN(C)CC3)c2)cc2c1cnn2C(C)C
Method in brief: as §1

[8] = compound: CCN(CC)Cc1ccc2cc(COC(=O)Nc3ccc(C(=O)NO)cc3)ccc2c1 [givinostat]
Method in brief: as §1

[9] = compound: CCN(CCCOc1ccc2c(Nc3cc(CC(=O)Nc4cccc(F)c4)[nH]n3)ncnc2c1)CCOP(=O)(O)O [barasertib]
Method in brief: as §1

[10] = compound: CC[C@@H]1C(=O)N(C)c2cnc(Nc3ccc(C(=O)NC4CCN(C)CC4)cc3OC)nc2N1C1CCCC1
Method in brief: as §1

[11] = compound: CC[C@@H]1C(=O)N(C)c2cnc(Nc3ccc(C(=O)N[C@H]4CC[C@H](N5CCN(CC6CC6)CC5)CC4)cc3OC)nc2N1C(C)C [volasertib]
Method in brief: as §1

[12] = compound: CC[C@H](C)N1C=C(C2=C(C=C(C=C21)C3=CN=C(C=C3)N4CCNCC4)C(=O)NCC5=C(C=C(NC5=O)C)C)C
Method in brief: as §1

[13] = compound: CC[C@H](C)[C@@H](C(=O)N[C@@H]([C@@H](C)O)C(=O)N[C@@H](CC(C)C)C(=O)[C@]1(CO1)C)NC(=O)[C@H]([C@@H](C)CC)N(C)C(=O)C [epoxomicin]
Method in brief: as §1

[14] = compound: CCn1c(C(=O)N(C2CC2)C2CC2)cc2c3c(ncn3C)c(Nc3cc(C)n(C)n3)nc21
Method in brief: as §1

[15] = compound: CN(C)CC(=O)Nc1ccc2[nH]c(=O)c3ccccc3c2c1
Method in brief: as §1

[16] = compound: CN(CCOC1=CC=C(C=C1)C[C@H]2C(=O)NC(=O)S2)C3=CC=CC=N3 (racemic) [rosiglitazone]
Method in brief: as §1

[17] = compound: CN1C2=C(C3=C1C(=O)N(N=C3)CC4=CC(=CC=C4)N)SC(=C2)S(=O)C
Method in brief: as §1

[18] = compound: CC1=C(C=C(C=C1)NC(=O)C2=CC(=CC=C2)C(C)(C)C#N)NC3=CC4=C(C=C3)N=CN(C4=O)C
Method in brief: as §1

[19] = compound: CCn1cc(-c2ccnc3[nH]c(-c4cccc(CN(C)C)c4)cc23)c(-c2ccc(NC(=O)N(C)C)cc2)n1
Method in brief: as §1

[20] = compound: CN1CCC(CNc2ccc3ncc(-c4cccc(OC(F)(F)F)c4)n3n2)CC1
Method in brief: as §1

Measured: log2 fold change

CCDC82 (UniProt Q8N4S0)
Sequence of UniProt Q8N4S0 (Q8N4S0 whole entry, looked up): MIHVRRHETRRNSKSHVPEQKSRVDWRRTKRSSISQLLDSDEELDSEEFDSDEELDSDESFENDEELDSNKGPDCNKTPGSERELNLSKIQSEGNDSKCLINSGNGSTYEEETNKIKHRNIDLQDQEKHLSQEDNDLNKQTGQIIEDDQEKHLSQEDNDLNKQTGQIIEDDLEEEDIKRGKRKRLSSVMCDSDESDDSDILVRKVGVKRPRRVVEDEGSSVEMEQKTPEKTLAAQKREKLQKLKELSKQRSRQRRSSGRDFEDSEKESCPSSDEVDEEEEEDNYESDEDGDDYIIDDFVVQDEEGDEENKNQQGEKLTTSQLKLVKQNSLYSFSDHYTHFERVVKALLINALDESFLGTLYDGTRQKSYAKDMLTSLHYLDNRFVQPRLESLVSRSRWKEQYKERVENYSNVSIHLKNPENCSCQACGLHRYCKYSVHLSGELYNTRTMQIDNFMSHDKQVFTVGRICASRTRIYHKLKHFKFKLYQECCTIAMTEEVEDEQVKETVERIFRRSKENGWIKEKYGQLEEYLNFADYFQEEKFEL
active: [11] -0.349
inactive: [1] -0.027 | [2] -0.007 | [3] -0.103 | [4] 0.043 | [5] 0.015 | [6] 0.055 | [7] -0.035 | [8] -0.074 | [9] 0.073 | [10] -0.062 | [12] -0.018 | [13] 0.143 | [14] -0.057 | [15] 0.001 | [16] 0 | [17] -0.069

CNN3 (UniProt Q15417)
Sequence of UniProt Q15417 (Q15417 whole entry, looked up): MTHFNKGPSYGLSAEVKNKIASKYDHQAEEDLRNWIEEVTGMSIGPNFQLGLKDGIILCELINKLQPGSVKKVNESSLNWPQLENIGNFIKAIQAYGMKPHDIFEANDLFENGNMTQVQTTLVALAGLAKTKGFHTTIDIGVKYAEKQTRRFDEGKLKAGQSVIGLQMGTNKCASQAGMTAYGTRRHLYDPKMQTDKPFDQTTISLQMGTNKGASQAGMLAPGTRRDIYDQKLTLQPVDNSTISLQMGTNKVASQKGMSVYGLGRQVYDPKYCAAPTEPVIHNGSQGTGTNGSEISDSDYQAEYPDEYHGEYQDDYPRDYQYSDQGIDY
inactive: [18] 0.014 | [2] 0.064 | [4] 0.015 | [5] 0.034 | [6] 0.07 | [7] -0.018 | [8] 0.073 | [9] 0.047 | [10] -0.08 | [12] 0.072 | [13] 0.066 | [14] 0.005 | [19] 0.008 | [15] 0.106 | [16] 0.058 | [17] -0.018 | [20] -0.055
active: [11] -0.368

CLCN5 isoform 2 (UniProt P51795)
Sequence of UniProt P51795 (P51795 whole entry, looked up): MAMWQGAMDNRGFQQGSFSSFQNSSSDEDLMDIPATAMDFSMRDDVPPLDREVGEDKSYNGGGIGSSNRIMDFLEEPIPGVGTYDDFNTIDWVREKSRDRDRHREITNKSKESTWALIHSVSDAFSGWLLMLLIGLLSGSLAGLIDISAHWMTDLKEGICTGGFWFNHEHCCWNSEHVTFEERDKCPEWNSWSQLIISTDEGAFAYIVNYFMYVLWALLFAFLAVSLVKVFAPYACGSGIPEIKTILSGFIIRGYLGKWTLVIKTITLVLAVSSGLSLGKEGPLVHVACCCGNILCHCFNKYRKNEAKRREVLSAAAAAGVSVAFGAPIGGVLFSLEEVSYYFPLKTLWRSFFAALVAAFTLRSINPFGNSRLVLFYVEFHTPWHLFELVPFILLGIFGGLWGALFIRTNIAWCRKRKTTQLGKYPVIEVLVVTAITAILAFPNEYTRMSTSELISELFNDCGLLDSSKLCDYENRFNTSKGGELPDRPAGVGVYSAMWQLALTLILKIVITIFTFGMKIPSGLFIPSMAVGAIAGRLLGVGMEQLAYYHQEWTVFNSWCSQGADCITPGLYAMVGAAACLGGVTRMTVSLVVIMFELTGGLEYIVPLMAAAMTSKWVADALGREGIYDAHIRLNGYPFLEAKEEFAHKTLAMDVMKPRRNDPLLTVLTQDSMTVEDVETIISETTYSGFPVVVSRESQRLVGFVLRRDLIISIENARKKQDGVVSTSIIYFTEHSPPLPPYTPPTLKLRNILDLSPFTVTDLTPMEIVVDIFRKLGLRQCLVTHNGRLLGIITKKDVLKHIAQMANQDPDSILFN
inactive: [1] 0.052 | [3] -0.016 | [5] 0.029 | [8] 0.022 | [10] -0.299 | [12] 0.151 | [14] 0.002 | [19] 0.172 | [15] 0.046 | [17] 0.098 | [20] -0.267

CEP128 (UniProt Q6ZU80)
Sequence of UniProt Q6ZU80 (Q6ZU80 whole entry, looked up): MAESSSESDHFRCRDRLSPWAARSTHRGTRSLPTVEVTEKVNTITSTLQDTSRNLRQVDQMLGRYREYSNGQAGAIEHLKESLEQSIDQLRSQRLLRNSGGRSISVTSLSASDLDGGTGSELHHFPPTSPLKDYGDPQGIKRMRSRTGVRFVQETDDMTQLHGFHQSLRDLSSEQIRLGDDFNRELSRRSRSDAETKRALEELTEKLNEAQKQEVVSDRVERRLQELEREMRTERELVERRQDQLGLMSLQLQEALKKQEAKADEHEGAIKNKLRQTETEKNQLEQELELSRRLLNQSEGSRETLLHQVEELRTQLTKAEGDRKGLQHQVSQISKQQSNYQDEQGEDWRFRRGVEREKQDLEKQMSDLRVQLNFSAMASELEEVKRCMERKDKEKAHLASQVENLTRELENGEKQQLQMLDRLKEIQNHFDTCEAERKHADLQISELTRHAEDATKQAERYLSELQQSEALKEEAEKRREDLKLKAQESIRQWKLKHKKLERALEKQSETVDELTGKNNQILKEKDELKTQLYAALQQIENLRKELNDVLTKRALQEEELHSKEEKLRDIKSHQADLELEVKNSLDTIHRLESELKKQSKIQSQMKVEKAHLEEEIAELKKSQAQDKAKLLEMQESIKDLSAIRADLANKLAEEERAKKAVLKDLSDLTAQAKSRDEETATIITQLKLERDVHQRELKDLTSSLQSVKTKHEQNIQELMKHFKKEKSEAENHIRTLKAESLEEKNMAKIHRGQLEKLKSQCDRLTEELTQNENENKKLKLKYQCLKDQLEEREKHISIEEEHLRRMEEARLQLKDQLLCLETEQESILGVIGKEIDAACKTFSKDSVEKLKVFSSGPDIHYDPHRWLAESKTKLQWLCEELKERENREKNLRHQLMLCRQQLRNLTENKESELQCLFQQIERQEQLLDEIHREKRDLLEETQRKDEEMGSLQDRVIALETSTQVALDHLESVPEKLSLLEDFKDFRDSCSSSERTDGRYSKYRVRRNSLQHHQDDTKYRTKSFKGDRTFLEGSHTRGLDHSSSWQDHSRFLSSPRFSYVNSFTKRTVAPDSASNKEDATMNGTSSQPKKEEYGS
inactive: [18] -0.043 | [2] 0.006 | [3] -0.188 | [5] -0.1 | [6] -0.118 | [7] -0.422 | [9] 0.098 | [10] -0.009 | [11] -0.09 | [15] -0.11 | [16] 0.049 | [17] 0.039

CD84 (UniProt Q9UIB8)
inactive: [18] -0.181 | [4] 0.096 | [8] 0.006 | [13] -0.009 | [14] 0.111 | [17] -0.077

CCNL1 (UniProt Q9UK58)
Sequence of UniProt Q9UK58 (Q9UK58 whole entry, looked up): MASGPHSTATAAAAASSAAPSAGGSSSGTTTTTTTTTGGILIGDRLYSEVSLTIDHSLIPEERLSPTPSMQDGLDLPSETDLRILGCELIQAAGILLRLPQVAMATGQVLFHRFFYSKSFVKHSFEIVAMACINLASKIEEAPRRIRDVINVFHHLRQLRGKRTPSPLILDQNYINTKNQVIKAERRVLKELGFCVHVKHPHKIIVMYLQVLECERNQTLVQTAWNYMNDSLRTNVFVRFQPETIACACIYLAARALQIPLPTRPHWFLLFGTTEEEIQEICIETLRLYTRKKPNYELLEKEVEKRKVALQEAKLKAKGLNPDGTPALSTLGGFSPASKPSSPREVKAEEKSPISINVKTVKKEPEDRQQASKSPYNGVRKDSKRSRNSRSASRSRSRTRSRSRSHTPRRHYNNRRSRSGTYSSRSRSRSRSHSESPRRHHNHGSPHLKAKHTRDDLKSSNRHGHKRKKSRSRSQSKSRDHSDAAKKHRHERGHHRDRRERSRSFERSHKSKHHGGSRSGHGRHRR
inactive: [7] -0.317 | [8] 0.156 | [14] -0.078

CLN5 (UniProt O75503)
active: [11] -1.25 | [20] -0.834
inactive: [18] 0.031 | [2] 0.058 | [3] 0.068 | [4] 0.012 | [6] 0.104 | [7] -0.54 | [8] -0.17 | [9] 0.06 | [12] -0.001 | [13] 0.014 | [14] 0.416 | [19] -0.183 | [16] -0.025 | [17] 0.139

CRMP1 isoform 2 (UniProt Q14194)
Sequence of UniProt Q14194 (Q14194 whole entry, looked up): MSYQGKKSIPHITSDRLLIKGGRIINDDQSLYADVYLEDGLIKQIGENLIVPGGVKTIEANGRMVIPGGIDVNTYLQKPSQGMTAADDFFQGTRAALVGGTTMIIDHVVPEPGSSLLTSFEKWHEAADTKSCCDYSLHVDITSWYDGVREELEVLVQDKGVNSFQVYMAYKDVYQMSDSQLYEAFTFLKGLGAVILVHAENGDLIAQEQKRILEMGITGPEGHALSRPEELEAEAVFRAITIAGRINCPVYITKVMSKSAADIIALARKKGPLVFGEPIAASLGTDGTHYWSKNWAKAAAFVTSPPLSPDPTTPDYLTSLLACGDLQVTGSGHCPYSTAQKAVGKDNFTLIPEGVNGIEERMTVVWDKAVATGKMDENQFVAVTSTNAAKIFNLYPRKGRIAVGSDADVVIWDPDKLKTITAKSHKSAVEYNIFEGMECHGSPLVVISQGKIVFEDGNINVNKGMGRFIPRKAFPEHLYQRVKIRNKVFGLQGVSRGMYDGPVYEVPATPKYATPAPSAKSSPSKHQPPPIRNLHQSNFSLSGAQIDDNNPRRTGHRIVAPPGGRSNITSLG
inactive: [18] 0.089 | [5] -0.026 | [8] -0.19 | [9] 0.035 | [12] 0.2 | [14] -0.303 | [19] -0.198 | [15] -0.072 | [16] 0.047 | [17] -0.25 | [20] 0.038

CNRIP1 (UniProt Q96F85)
Sequence of UniProt Q96F85 (Q96F85 whole entry, looked up): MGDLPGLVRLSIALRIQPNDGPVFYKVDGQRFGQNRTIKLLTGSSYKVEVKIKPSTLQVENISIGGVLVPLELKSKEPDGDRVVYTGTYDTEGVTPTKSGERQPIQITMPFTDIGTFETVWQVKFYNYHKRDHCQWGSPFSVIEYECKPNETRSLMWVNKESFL
inactive: [1] 0.073 | [2] 0.023 | [4] -0.206 | [6] -0.075 | [7] -0.087 | [8] 0.106 | [11] 0.306 | [12] -0.269 | [13] -0.043 | [14] -0.136

CS (UniProt F8VU34)
inactive: [9] -0.024 | [10] -0.093 | [16] 0.221

CKS2 (UniProt P33552)
Sequence of UniProt P33552 (P33552 whole entry, looked up): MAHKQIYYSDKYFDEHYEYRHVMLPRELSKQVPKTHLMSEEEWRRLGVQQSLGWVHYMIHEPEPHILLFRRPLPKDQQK
active: [20] 0.594
inactive: [2] -0.031 | [6] 0.039 | [7] -0.077 | [9] 0.045 | [10] 0.01 | [11] -0.044 | [12] 0.029 | [19] -0.23 | [16] 0.028 | [17] 0.023

CLINT1 (UniProt Q14677)
Sequence of UniProt Q14677 (Q14677 whole entry, looked up): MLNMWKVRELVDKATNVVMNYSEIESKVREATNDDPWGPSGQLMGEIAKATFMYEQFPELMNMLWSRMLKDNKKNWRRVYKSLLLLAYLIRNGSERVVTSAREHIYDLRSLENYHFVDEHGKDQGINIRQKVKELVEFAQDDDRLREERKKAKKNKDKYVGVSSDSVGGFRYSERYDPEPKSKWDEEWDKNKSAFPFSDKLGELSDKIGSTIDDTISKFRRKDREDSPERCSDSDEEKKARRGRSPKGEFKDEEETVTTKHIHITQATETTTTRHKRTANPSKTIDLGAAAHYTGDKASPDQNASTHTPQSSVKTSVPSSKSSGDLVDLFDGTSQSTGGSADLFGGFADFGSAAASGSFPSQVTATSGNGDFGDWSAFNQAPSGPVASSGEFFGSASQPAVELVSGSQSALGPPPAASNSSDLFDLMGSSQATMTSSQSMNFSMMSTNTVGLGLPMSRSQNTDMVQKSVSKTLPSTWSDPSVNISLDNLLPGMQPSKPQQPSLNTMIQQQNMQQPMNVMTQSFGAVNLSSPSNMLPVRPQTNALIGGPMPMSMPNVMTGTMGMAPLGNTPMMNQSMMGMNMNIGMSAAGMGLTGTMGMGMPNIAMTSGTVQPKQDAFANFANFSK
inactive: [3] -0.007 | [4] 0.259 | [5] 0.051 | [7] -0.017 | [9] 0.017 | [10] -0.022 | [12] 0.021 | [13] -0.035 | [15] -0.075 | [16] 0.003 | [17] -0.218

CEMIP2 (UniProt Q9UHN6)
active: [2] 0.592
inactive: [1] 0.043 | [3] 0.033 | [4] 0.02 | [5] -0.045 | [6] -0.1 | [7] -0.168 | [8] -0.052 | [9] -0.012 | [10] -0.209 | [11] -0.364 | [12] -0.142 | [13] 0.058 | [14] -0.184 | [19] -0.088 | [15] -0.049 | [16] 0.003 | [17] 0.032 | [20] 0.123

CCDC187, A0A1W2PQX5
inactive: [1] -0.105 | [4] 0.003 | [12] 0.012 | [13] 0.085 | [19] -0.03 | [20] -0.029

CA1 (UniProt E5RIF9)
inactive: [4] -0.413 | [5] -0.383 | [9] -0.004 | [13] 0.132 | [15] -0.037 | [16] -0.083 | [17] -0.056

CREB3L2 (UniProt Q70SY1)
active: [4] 0.706
inactive: [1] 0.085 | [3] -0.23 | [5] -0.036 | [7] 0.154 | [8] 0.436 | [9] 0.081 | [12] 0.067 | [13] 0.035 | [14] -0.125 | [15] 0.069 | [16] -0.031

CPNE5 (UniProt Q9HCH3)
inactive: [8] -0.005 | [14] 0.132

CLN3 (UniProt Q13286)
inactive: [1] 0.004 | [2] -0.025 | [3] -0.093 | [4] -0.039 | [5] 0.147 | [6] -0.119 | [7] -0.09 | [8] 0.02 | [9] -0.027 | [10] -0.003 | [11] 0.055 | [12] -0.038 | [13] 0.09 | [14] -0.008 | [15] -0.001 | [16] -0.002 | [17] 0.074

CLPTM1L (UniProt G5E9Z2)
inactive: [18] 0.122 | [4] -0.466 | [5] 0.055 | [7] -0.035 | [9] -0.076 | [12] -0.055 | [13] 0.247 | [19] 0.116 | [15] 0.117 | [16] 0.189 | [20] 0.052

CEBPZOS (UniProt A8MTT3)
Sequence of UniProt A8MTT3 (A8MTT3 whole entry, looked up): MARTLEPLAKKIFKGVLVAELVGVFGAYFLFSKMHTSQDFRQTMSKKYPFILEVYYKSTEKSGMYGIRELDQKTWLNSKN
inactive: [1] -0.015 | [2] 0.027 | [3] -0.016 | [5] 0.065 | [6] 0.132 | [7] -0.069 | [8] -0.029 | [9] 0.059 | [10] 0.002 | [11] -0.035 | [12] -0.038 | [14] 0.057 | [19] 0.013 | [15] -0.001 | [16] 0.101 | [17] -0.103 | [20] -0.015

CD68 (UniProt P34810)
inactive: [18] 0.037 | [7] -0.06 | [8] -0.091 | [9] -0.313 | [14] 0.091 | [16] 0.104
